Patent publication US20220289795, “EFFICIENT METHOD FOR PREPARING PPR PROTEIN AND USE OF THE SAME” (EditForce, Inc., published 2022)

Target: T1, NL_v2_PPR11 (Artificial Sequence)
T1 chain: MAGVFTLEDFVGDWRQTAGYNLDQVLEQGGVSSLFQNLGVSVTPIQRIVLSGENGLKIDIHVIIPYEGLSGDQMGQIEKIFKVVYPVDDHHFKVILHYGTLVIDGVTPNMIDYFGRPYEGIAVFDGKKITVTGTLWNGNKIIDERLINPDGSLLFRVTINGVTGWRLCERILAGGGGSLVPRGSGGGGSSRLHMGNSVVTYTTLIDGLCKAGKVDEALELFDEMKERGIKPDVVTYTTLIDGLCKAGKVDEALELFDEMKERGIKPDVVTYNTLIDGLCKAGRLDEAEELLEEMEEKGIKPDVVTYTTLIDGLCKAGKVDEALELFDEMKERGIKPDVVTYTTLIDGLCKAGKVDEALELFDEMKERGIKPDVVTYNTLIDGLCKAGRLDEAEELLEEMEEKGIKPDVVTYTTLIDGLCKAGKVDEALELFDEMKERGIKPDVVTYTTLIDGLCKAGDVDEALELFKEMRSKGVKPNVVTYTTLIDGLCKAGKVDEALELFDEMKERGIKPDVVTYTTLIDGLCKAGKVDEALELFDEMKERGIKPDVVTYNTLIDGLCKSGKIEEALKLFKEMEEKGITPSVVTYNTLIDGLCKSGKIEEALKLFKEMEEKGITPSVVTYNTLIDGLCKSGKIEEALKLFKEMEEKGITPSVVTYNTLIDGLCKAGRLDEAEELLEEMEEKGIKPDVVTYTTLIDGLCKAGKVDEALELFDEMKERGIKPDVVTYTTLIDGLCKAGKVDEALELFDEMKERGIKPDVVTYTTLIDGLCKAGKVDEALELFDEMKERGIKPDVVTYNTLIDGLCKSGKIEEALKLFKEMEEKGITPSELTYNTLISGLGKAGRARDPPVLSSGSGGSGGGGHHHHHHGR
Assay: RPB-ELISA
Details: tags: N-terminal luciferase, C-terminal 6xHis; label: 5'-biotin; ssRNA
Procedure: RNA probes consisting of a designed 30-base sequence containing 18 bases of the target sequence and modified by biotinylation at the 5′ end (RNA_1, RNA_2, RNA_3, RNA_4, and RNA_5, SEQ ID NOS: 61 to 65) were synthesized (Grainer). To a streptavidin-coated plate (Thermo fisher), the 5′-end biotinylated RNA probes were added, reaction was allowed at room temperature for 30 minutes, and the plate was washed with a lysis buffer (20 mM Tris-HCl, pH 7.6, 150 mM NaCl, 5 mM MgCl₂, 0.5% NP-40, 1 mM DTT, 0.1% BSA). For background measurement, wells to which RNA was not added, but 100 μL of the lysis buffer, 1 μL of 100 mM DTT, and 1 μL of 40 unit/4 RNase inhibitor (Takara, 2313A) were added were also prepared. Then, 200 μL of a blocking buffer (20 mM Tris-HCl, pH 7.6, 150 mM NaCl, 5 mM MgCl₂, 0.5% NP-40, 1 mM DTT, 1% BSA) was added, and the plate surface was blocked at room temperature for 30 minutes. Then, 100 μL of E. coli lysate containing luciferase-fused PPR protein having a luminescence level of 1.5×10⁸ LU/μL was added to each well, and the binding reaction was allowed at room temperature for 30 minutes. The well was washed 5 times with 200 μL of a washing buffer (20 mM Tris-HCl, pH 7.6, 150 mM NaCl, 5 mM MgCl₂, 0.5% NP-40, 1 mM DTT). […] The background (luminescence signal value obtained with adding the PPR protein and without adding RNA) was subtracted from the luminescences of the samples to which a solution containing each RNA and PPR protein was added, and the obtained values were used as the binding powers between the PPR protein and RNA.
By using the v2 motif, PPR proteins for 23 kinds of target sequences (T_1 to T_3, and T_5 to T_24, SEQ ID NOS: […]) were prepared (NL_v2_PPR1 to 3, and NL_v2_PPR5 to 24, SEQ ID NOS: 56 to 58 and 70 to 88), and RPB-ELISA was used to analyze bindings of all the combinations. The experimental method was the same as that used in Example 3.

| Sequence | binding signal [log2 luminescence] |
| --- | --- |
| GGUUAGAGAUACAGUGUG | 20.4 |
